Values joined by “and” are separate entries in the source; they are usually repeats but may differ in a detail not shown here. Identical values can stand only once. Active and inactive are the calls of the source.
assay: CREB reporter modulators without forskolin, primary screen, cell-based, PC12, CRE-LacZ reporter, unstimulated (AID 1145); conditions: no forskolin, luminescence, 4.5 h, higher = more signal, called active from +8 up or from −8 down

z-score, active:
C=CCN1C(=O)[C@]2(O[C@H](CCn3cc(CCO)nn3)[C@@H]([Si](C)(C)c3ccc(OC)cc3)[C@@H]2C)c2cc(N3C(=O)c4cccc5cccc3c45)ccc21 29.7 and 37.9

z-score, inactive:
C=CCN(C(=O)C1N(CCOCCO)C(=O)C2C(C(=O)O)C3C=CC21O3)C(C)(C)C (centres undefined) -0.627 and 0.0605, CCOC(=O)c1ccc(NC(=O)O[C@H]2[C@H](OC(=O)Nc3ccccc3)[C@H](OC(=O)Nc3ccccc3)[C@@H](OC)O[C@@H]2CO)cc1 -0.0484 and 0.596, CC(C)=NOCc1ccc(-c2cn([C@@H]3COC[C@H]3O)nn2)cc1 1.47, C[C@@H]1CC[C@H]2C(=O)O[C@H](CN=[N+]=[N-])CN2[C@H]1c1ccc(Br)cc1 -0.162 and 3.89, CC(CO)N1C(=O)[C@@H]2C3C(=O)OCCC=C[C@H]3OC23C=CCN(Cc2ccccc2)C(=O)[C@@H]13 (some centres undefined) 0.321 and 0.195, C=CCN(C(=O)C1N(c2c(Cl)cccc2CO)C(=O)C2C(C(=O)O)C3C=CC21O3)C(C)(C)C (centres undefined) -1.44 and 0.329, O=C1C[C@]2(c3ccc([N+](=O)[O-])cc3)C(=O)N(Cc3ccccc3)c3cc(CO)ccc3[C@H]2N1C1CCCCC1 -0.348 and -0.152, C[C@@H](ON=C1[C@H]2CCn3c(=O)n(-c4ccccc4)c(=O)n3[C@H]2[C@H](O)[C@@H]2O[C@H]12)c1cn([C@H](CO)Cc2ccccc2)nn1 -0.157
